In PMC5540273 (PLoS ONE, 2017):

What follows are compounds tested on PAK4. Details: concentration: 1 μM, replicates: in singlicate; n = 1.
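Note: KINOMEscan kinase panel screen.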

Compound | %Inh [%]
Cc1ccc(C(=O)Nc2ccc(Nc3ccnc4cc(-c5ccccn5)ccc34)cc2O)cc1.Cl [GW440146] | 0
Cl.c1ccc(-c2n[nH]cc2-c2ccnc(-c3ccc(CN4CCOCC4)cc3)c2)nc1 [GW776245] | 16
Cn1cncc1-c1ccc2ncnc(Nc3ccc(OCc4ccccc4)cc3)c2c1 [GW320571] | 0
Clc1cc(Cl)cc(Nc2ccnc(Nc3cc(Cl)cc(Cl)c3)n2)c1 [GSK175726] | 6
Cc1cccc(-c2nc(-c3ccc(S(C)(=O)=O)cc3)sc2-c2ccnc(NCCc3ccccc3)c2)c1 | 1
Cc1cccc(-c2nc(Nc3ccncc3)c3ccccc3n2)n1 [GW855857] | 0
COc1ccc(Nc2nccc(-c3cccc(NC(=O)c4cc5cc(F)ccc5[nH]4)c3)n2)cc1 [GSK1229782] | 22
COc1cc2ncn(-c3cc(OCC4CCCO4)c(C(N)=O)s3)c2cc1OC (stereo not shown) [GSK204607] | 0
COc1ccc(CNC(=O)NC2CCN(c3ccnc(Nc4cc(OC)c(OC)c(OC)c4)n3)C2)cc1 (stereo not shown) [GSK1379748] | 0
CC(C)(C)c1ccc(C(=O)Nc2cn3cc(Cl)ccc3n2)cc1 | 0
O=C(Nc1n[nH]c2cc(-c3cccc(F)c3F)ccc12)C1CC1 [SB-733894] | 12
CCn1c(-c2ccccn2)nc2cnccc21 [SB-736398] | 0
Cn1ccc2ncnc(Oc3cccc(C(=O)Nc4ccccc4)c3)c21 | 21
